The text below walks through data of PubChem BioAssay (NCATS).

A short description of assay [1]: qHTS profiling of the MIPE4 collection as inhibitors of Plasmodium falciparum (3D7) proliferation (AID 743344).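 Note: scaled between DMSO vehicle wells and 0.29 µM artemisinin as full inhibition.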 Particulars: P. falciparum 3D7 in erythrocytes, SYBR Green DNA fluorescence, 72 h; at 28.5 µM. A digest of the protocol: (§1)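 Parasite DNA was quantified by SYBR Green I fluorescence (ex 485, em 535 nm) after overnight lysis in saponin/Triton buffer at room temperature. Cultures at 0.3% parasitemia and 2.5% hematocrit were first exposed to compound for 72 h at 37 C; signals were normalised to artemisinin (0.29 uM) and vehicle wells.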
On the technique in general: qHTS replaces the single test concentration by a dilution series.

Assay [2] in a line: qHTS profiling of the MIPE4 collection as inhibitors of Plasmodium falciparum (DD2) proliferation (AID 743345). Particulars: P. falciparum Dd2 in erythrocytes, SYBR Green DNA, 72 h; at 28.5 µM unless noted. A digest of the protocol: as §1
Assay [3] can be described thus: qHTS profiling of the MIPE4 collection as inhibitors of Plasmodium falciparum (DD2) proliferation (Rep 2) (AID 743346). Particulars: P. falciparum Dd2 in erythrocytes, SYBR Green DNA, 72 h; at 28.5 µM. A digest of the protocol: as §1
Assay [4] is described as follows: qHTS profiling of the MIPE4 collection as inhibitors of Plasmodium falciparum (HB3) proliferation (AID 743347).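 Note: plate controls were DMSO vehicle wells for no effect and artemisinin wells for full effect.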 Particulars: P. falciparum HB3 in erythrocytes, SYBR Green DNA, 72 h; at 28.5 µM. A digest of the protocol:
as §1

The nature of assay [5]: qHTS Assay for Identifying Gametocytocidal Compounds (AID 743244; active = well fitted curve in the direction sought with a large enough effect; an effect the other way counts as inactive or inconclusive; note: potency is the fitted concentration of half-maximal effect;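 for max response: % is set by controls: 0 for no effect and ±100 for the full control effect; actives lower the fluorescent signal which means gametocytes are killed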). Particulars: P. falciparum 3D7 stage III-V gametocytes, alamarBlue, 72 h; max response: stronger effect = lower value. A digest of the protocol: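 Stage III–V gametocytes of P. falciparum 3D7 were seeded at 20,000 cells/well onto pre-dispensed compounds. After 72 h, 37 °C, 5% CO2, alamarBlue was added for another 24 h.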

Assay [6] can be described thus: qHTS profiling for inhibitors of Plasmodium falciparum (DD2) proliferation (AID 743323). To be noted: lower = more inhibition; at 28.7 µM (top of the series) unless noted. A digest of the protocol:
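SYBR Green fluorescence (ex 485, em 535 nm) of lysed cultures gives parasite DNA content; wells normalized to artemisinin (0.29 uM) and DMSO controls. Infected red cells: 0.3% parasitemia, 2.5% hematocrit, 72 h, 37 C.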

The nature of assay [7]: qHTS profiling for inhibitors of Plasmodium falciparum (HB3) proliferation (AID 743324; active = well fitted curve in the direction sought with a large enough effect; an effect the other way counts as inactive or inconclusive;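 note: 100% = DMSO vehicle wells and 0% = artemisinin-treated control wells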). Particulars: Plasmodium falciparum HB3 blood-stage proliferation; at 28.7 µM (top of the series) unless noted. A digest of the protocol:
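SYBR Green fluorescence (485 ex/535 em) of lysed cultures, incubated overnight at room temperature in the dark, quantifies parasite DNA. Infected erythrocytes at 0.3% parasitemia and 2.5% hematocrit were exposed 72 h; values normalized to DMSO and 0.29 uM artemisinin controls.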

Assay [8] in a line: qHTS profiling for inhibitors of Plasmodium falciparum (3D7) proliferation (AID 743322).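 Note: infected erythrocytes exposed to compound for 72 h before lysis; 100% = DMSO vehicle wells and 0% = 0.29 µM artemisinin.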 To be noted: P. falciparum 3D7 proliferation; at 28.7 µM (top of the series) unless noted. A digest of the protocol: as §1

Molecules are shown by their SMILES. Results filed as inconclusive are left out. Calls of active or inactive are those of the source. Unless noted, the rule behind the calls is not given here.

Molecule `C[C@]12CC[C@H]3[C@@H](CCC4=CC(=O)CC[C@@]43C)[C@H]1CC[C@H]2OC(=O)CCC1CCCC1` showed a parasite growth, % of DMSO control in assay [1] of 7.86%. Further, the parasite growth remaining, % of DMSO control (lower = more inhibition) in assay [2] stood at 15.6%. In assay [3], this molecule displayed a parasite growth, % of control (lower = inhibition) of 18.3%. In assay [4], this molecule gave a growth, % of control of 6.49%.
In turn, `C[C@@]12OC(=O)[C@]1([C@@H](O)[C@@H]1C=CCCC1)NC(=O)[C@H]2CCCl` showed a parasite growth, % of DMSO control in assay [1] of 4.78%. Besides, in assay [2], the parasite growth remaining, % of DMSO control (lower = more inhibition) stood at 7.57%. The parasite growth, % of control (lower = inhibition) in assay [3] is 10.7%. The molecule also came in with a growth, % of control in assay [4] of 5.21%.
For the molecule `CCN(CC)C(=O)c1ccc(C2=CC3(CCNCC3)Oc3cccc(O)c32)cc1`, in assay [1], the parasite growth, % of DMSO control is 21.1%. Besides, in assay [2], the parasite growth remaining, % of DMSO control (lower = more inhibition) is 42.1%. In assay [3], this molecule yielded a parasite growth, % of control (lower = inhibition) of 14.4%. For the same molecule, in assay [4], the growth, % of control stood at 38.8%.
Turning to `NC1=NC(=O)N2CC12` (centres undefined), the max response in assay [5] was -4.05% (inactive). Also, the parasite growth, % of DMSO control in assay [1] stood at 49.2%. Besides, the parasite growth remaining, % of DMSO control (lower = more inhibition) in assay [2] came out at 93.9%. The molecule further came in with a parasite growth, % of control (lower = inhibition) in assay [3] of 46.3%. This molecule came in with a growth, % of control in assay [4] of 68.6%.
For the molecule `O=C(O)c1ccc(O)c2ncc(N3CCOCC3)cc12`, in assay [5], the Potency was 9.35 µM (active). The same molecule came in with an activity, percent of control in assay [6] of 35.5%. In addition, the remaining proliferation (% of control), lower = more inhibition in assay [7] is 35.5%. This molecule also showed a parasite growth remaining, % of DMSO control (lower = more inhibition) in assay [2] of 37%.
In assay [1], `O=c1cccc2n1CC1CNC[C@H]2C1` registered a parasite growth, % of DMSO control of 71.3%. Further, the parasite growth remaining, % of DMSO control (lower = more inhibition) in assay [2] came to 90.9%. The parasite growth, % of control (lower = inhibition) in assay [3] stood at 53.7%. This molecule also displayed a growth, % of control in assay [4] of 52.1%.
For the molecule `CC(=O)Nc1ccc(OC[C@](C)(O)C(=O)Nc2ccc([N+](=O)[O-])c(C(F)(F)F)c2)cc1`, in assay [5], the max response was 0.149% (inactive). In addition, in assay [8], the remaining parasite growth % (stronger effect = lower value) was 102%. In assay [6], this molecule had an activity, percent of control of 97.8%. The molecule also yielded a remaining proliferation (% of control), lower = more inhibition in assay [7] of 71.3%. Besides, the parasite growth, % of DMSO control in assay [1] was 70.7%. Besides, the parasite growth remaining, % of DMSO control (lower = more inhibition) in assay [2] was determined as 88.6%. Moreover, the parasite growth, % of control (lower = inhibition) in assay [3] was found to be 88.3%. This molecule also yielded a growth, % of control in assay [4] of 91.2%.
Regarding `CCCCN1CCC(CNC(=O)c2c3n(c4ccccc24)CCCO3)CC1`, the remaining parasite growth % (stronger effect = lower value) in assay [8] was found to be 91.7%. Besides, the activity, percent of control in assay [6] was 54.7%. In assay [7], the remaining proliferation (% of control), lower = more inhibition worked out at 74.4%. Besides, in assay [2], the parasite growth remaining, % of DMSO control (lower = more inhibition) came to 56.2%. In addition, the parasite growth, % of control (lower = inhibition) in assay [3] was 38.7%. The growth, % of control in assay [4] stood at 32.4%.
`CCOC(=O)c1cncn1[C@H](C)c1ccccc1`: the parasite growth, % of DMSO control in assay [1] came to 46.8%. The parasite growth remaining, % of DMSO control (lower = more inhibition) in assay [2] was 98%. Further, the parasite growth, % of control (lower = inhibition) in assay [3] was 70.6%. The molecule further displayed a growth, % of control in assay [4] of 67.6%.
Turning to `CC[C@H](CO)Nc1nc(NCc2ccccc2)c2ncn(C(C)C)c2n1`, the remaining parasite growth % (stronger effect = lower value) in assay [8] came to 61.3%. The molecule further displayed an activity, percent of control in assay [6] of 50.4%. The parasite growth remaining, % of DMSO control (lower = more inhibition) in assay [2] turned out to be 67.6%. Besides, the parasite growth, % of control (lower = inhibition) in assay [3] was 48%. Also, the growth, % of control in assay [4] was 47.3%.
Take `CC(C)(C)c1[nH]cnc1C=c1[nH]c(=O)c(=Cc2ccccc2)[nH]c1=O`: the remaining parasite growth % (stronger effect = lower value) in assay [8] is 58.1%. For the same molecule, the activity, percent of control in assay [6] was determined as 49.6%. In assay [7], this molecule yielded a remaining proliferation (% of control), lower = more inhibition of 37.2%. This molecule also showed a parasite growth remaining, % of DMSO control (lower = more inhibition) in assay [2] of 41.8% [at 57.5 µM].
On to `Clc1ccc(C(c2ccc(Cl)cc2)n2cc[n+](CC(OCc3ccc(Cl)cc3Cl)c3ccc(Cl)cc3Cl)c2)cc1` (centres undefined), for which the Potency in assay [5] was 1 µM (active).
For the molecule `Nc1nc(-c2nn(Cc3ccccc3F)c3ncccc23)nc(N)c1N1CCOCC1`, the remaining parasite growth % (stronger effect = lower value) in assay [8] worked out at 100%. The activity, percent of control in assay [6] was 94.1%. Further, in assay [7], the remaining proliferation (% of control), lower = more inhibition was 67.6%. In assay [2], this molecule showed a parasite growth remaining, % of DMSO control (lower = more inhibition) of 91.1%. Moreover, in assay [3], the parasite growth, % of control (lower = inhibition) is 60.8%. Besides, the growth, % of control in assay [4] is 51.5%.
